This is an account of results in publication PMC6212790, “How bacterial xenogeneic silencer rok distinguishes foreign from self DNA in its resident genome”.

In all, about 33,000 sequences were measured (“e-score”: median about -0.038, highest 2% from about 0.33 on). The sample holds the highest values, similar sequences and a random draw of the others, so the mix is not that of the screen.

This experiment has as its target T1, GST-Rok-C97-191 (Bacillus subtilis subsp. subtilis str. …, UniProt O34857 97-191).
T1 sequence: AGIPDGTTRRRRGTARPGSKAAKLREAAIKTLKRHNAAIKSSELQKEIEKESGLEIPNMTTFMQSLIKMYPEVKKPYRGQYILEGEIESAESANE
Description: protein binding microarray; Rok is a gene silencer of Bacillus subtilis; high values mean tight binding. Particulars: protein: recombinant; tags: GST (pTH5325, pDEST15-Magic modified); dsDNA, one strand shown. The method, boiled down: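 Each has a 25-mer constant primer and a 35-mer variable part from a de Bruijn sequence of order 10, covering every non-palindromic 8-mer at least 32 times (palindromic 16). Preference for each 8-mer is given as a rank-based, unitless enrichment score (E-score). Its range runs from 0.5 (most favored) to −0.5 (most disfavored).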
Take ACTATATA: the binding signal worked out at 0.437 E-score.
As for GCATATAC, the binding signal amounted to 0.18 E-score.
With CAAGGGCC, the binding signal is -0.186 E-score.
The figure for ATCCGTAA is -0.0485 E-score; for AAATACAC it is 0.25 E-score; for ATATCTAG it is 0.284 E-score.
As for TACCTAAA, the binding signal is 0.369 E-score.
The figure for GACTACAC is -0.000838 E-score; for ACTTCTAC it is 0.231 E-score; for GACCATAA it is 0.0376 E-score.
The figure for ACGTATAA is 0.268 E-score; for ACGTTGAT it is 0.0039 E-score.
Under ATGTAAAA stands 0.351 E-score.
Consider AACCGATA, for which the binding signal was 0.108 E-score.
Under ACATAGAC stands 0.0775 E-score; under AAAATACA, 0.32 E-score; under ACTACTAA, 0.379 E-score.
The figure for ATAAGATA is 0.372 E-score.
The figure for AGTAGTAT is 0.368 E-score; for CTATGGTA it is 0.211 E-score.
With GTATCGTA, the binding signal was 0.268 E-score.
Under CCTGGTTA stands 0.0123 E-score; under GATTTCTA, 0.357 E-score; under CCCTACTA, 0.124 E-score.
Under TTCCTCAA stands 0.041 E-score.
Under CAACTACC stands 0.271 E-score; under AATAGAAT, 0.318 E-score; under AGATTCTC, 0.00255 E-score.
Take GACTATTA: the binding signal came to 0.165 E-score.
Consider CATAATAA, for which the binding signal was 0.281 E-score.
Under AATCTAGT stands 0.282 E-score; under ATATACCG, 0.384 E-score; under AGAATGCA, 0.038 E-score.
The figure for ATAGATAT is 0.415 E-score; for CTTCGAAC it is -0.152 E-score.
Consider GTAGAAAC, for which the binding signal was determined as 0.435 E-score.
Under CATCCAAC stands -0.0608 E-score; under GATGCAGC, -0.0978 E-score.
The figure for AAAGTTAA is -0.0842 E-score; for GGAAGTCA it is -0.092 E-score.
Under GGACTAAA stands 0.0947 E-score; under AAATATTC, 0.219 E-score; under CAGTATAA, 0.213 E-score.
For TCTGTCAA, the binding signal is -0.116 E-score.
The figure for AAAATCTA is 0.339 E-score; for AAATGTAC it is 0.364 E-score.
The figure for ACTGAAGG is -0.0541 E-score; for CATTGATA it is 0.26 E-score; for TACTACCA it is 0.404 E-score.
Under ATACCATC stands 0.0328 E-score; under CCATGTAC, 0.185 E-score; under GGCAGTTA, 0.0872 E-score.
GTTCAACA: the binding signal was found to be 0.0437 E-score.
The figure for CGCCACCG is -0.0411 E-score; for CCTAAATC it is -0.11 E-score.
Under AGAATTTC stands 0.255 E-score.
For AACTATAA, the binding signal was 0.309 E-score.
Under CGGTAAAA stands 0.242 E-score; under ACTACTAC, 0.419 E-score.
Under ACTACAAT stands 0.329 E-score; under ATATATCC, 0.268 E-score.
The figure for ATCTACGG is 0.0258 E-score.
As to GTCTGACA, the binding signal is -0.163 E-score.
Under ATAGTTGA stands 0.215 E-score; under ATTCGCCC, -0.192 E-score.
The figure for AACATCTT is 0.0861 E-score.
Under GCTTTCAA stands -0.116 E-score; under AAGGATGA, -0.0751 E-score; under CACTAGTG, -0.0787 E-score.
For the sequence AAATTATG, the binding signal was 0.224 E-score.
Consider CTTATTAA, for which the binding signal was 0.117 E-score.
The figure for ATATGTAA is 0.28 E-score; for CTATTGTC it is -0.0498 E-score.
On to ACATTCCC, for which the binding signal worked out at -0.0621 E-score.
The figure for GAACCTAC is 0.198 E-score; for ACAATATA it is 0.354 E-score.
The figure for ACTAACAC is 0.0585 E-score; for GACCGCTA it is 0.0642 E-score.
The figure for AGTAGTGA is 0.121 E-score; for GATAAGAA it is 0.0314 E-score; for ATGCCCGA it is -0.167 E-score.
Consider TCAGAGCA, for which the binding signal came to -0.143 E-score.
The figure for CAATTACC is 0.0477 E-score.
Under ACATATAT stands 0.4 E-score.
The figure for AATGTACG is 0.155 E-score.
In the case of GAGGAAAA, the binding signal was -0.0709 E-score.
The figure for TAAATGTA is 0.399 E-score; for GCAGAAAC it is -0.0283 E-score.
CAACGAAA: the binding signal was 0.00998 E-score.
Under ATTCTTGC stands 0.103 E-score; under AACAAGTA, 0.371 E-score; under GTGCGAAC, -0.184 E-score.
Under GAATATAC stands 0.293 E-score.
Regarding ATATACTG, the binding signal was determined as 0.365 E-score.
With CTAAATTA, the binding signal stood at 0.141 E-score.
The figure for ATCAACTG is 0.0687 E-score; for AAAGGGTT it is -0.0515 E-score; for ATTGCTGG it is 0.137 E-score.
Under AATCAATA stands 0.227 E-score.
Under AGTAGATG stands 0.29 E-score; under ATTCAATG, -0.0215 E-score; under ACCGGAAA, -0.1 E-score.
For TATTTAAA, the binding signal is 0.186 E-score.
Under CATGAATG stands -0.00652 E-score; under CATCTACG, -0.0119 E-score.
For AACTAATC, the binding signal amounted to 0.129 E-score.
Take AATGTAAC: the binding signal is 0.166 E-score.
As for ATTATATG, the binding signal came to 0.223 E-score.
Consider CCTTCTAC, for which the binding signal is 0.235 E-score.
Under GAGTGTAA stands 0.0764 E-score; under TAATAGCA, 0.276 E-score; under CAGGCGAC, -0.00727 E-score.
The figure for AAAATATC is 0.186 E-score.
Regarding GATCTACC, the binding signal was 0.35 E-score.
The figure for GATATCGA is 0.223 E-score.
The figure for ATTTTCTA is 0.379 E-score; for ATCTACCC it is 0.22 E-score; for CGTTGTCA it is 0.0104 E-score.
The figure for AAATGTAA is 0.349 E-score.
Regarding AACCGGTA, the binding signal was 0.182 E-score.
For TTACATAA, the binding signal is 0.288 E-score.
The figure for ACAACTAC is 0.348 E-score; for ATGTACCA it is 0.335 E-score.
The figure for GCGGTTAA is 0.123 E-score; for ACGTATAT it is 0.373 E-score; for AAGCGGAC it is -0.0303 E-score.
For the sequence AGGAGAAA, the binding signal was 0.073 E-score.
Under ATTAGTAA stands 0.303 E-score; under CTAGAAAG, 0.113 E-score; under TACATACA, 0.253 E-score.
CATTCTAA: the binding signal is 0.12 E-score.
The figure for AATCTAAC is 0.199 E-score; for CGAAACCA it is -0.131 E-score; for GAGAGTGC it is -0.103 E-score.
Under AAGTCTAA stands -0.0843 E-score; under AGTGTAGG, 0.0625 E-score; under AAGTAAAA, 0.335 E-score.
As for CGTAGTTC, the binding signal stood at 0.213 E-score.
Under AATAACGA stands 0.169 E-score; under AAGTATTA, 0.349 E-score; under ACCTTGCT, -0.156 E-score.
Under CGCTACTA stands 0.326 E-score; under AAGGCGAT, -0.0931 E-score.
The figure for ATCTGTAG is 0.37 E-score; for CAAGTAGA it is 0.303 E-score; for AATGTCGC it is 0.0115 E-score.
For the sequence CACTTGGC, the binding signal was -0.143 E-score.
The figure for GCTATTAC is 0.285 E-score; for ACTAACTA it is 0.367 E-score.
Under ATCTCTAA stands 0.106 E-score; under GCAGTTTA, 0.113 E-score.
Turning to GTTAATTA, the binding signal is 0.19 E-score.
Turning to TAAACGCA, the binding signal was -0.0161 E-score.
Under GACACTGC stands -0.137 E-score; under GGAAAAAA, -0.0552 E-score; under ACCTAACT, 0.128 E-score.
The figure for CTGGAGGA is -0.0909 E-score.
The figure for TATAGTCA is 0.119 E-score; for CAGTAGAG it is 0.0442 E-score; for ACTACGCA it is -0.0187 E-score.
On to CATTTCTA, for which the binding signal was found to be 0.306 E-score.
Under CAGGCGCC stands -0.149 E-score; under CAGCTCGG, -0.0345 E-score; under ACTCTACC, -0.0607 E-score.
As to CGATCTAA, the binding signal is -0.0333 E-score.
With GAATGTAA, the binding signal stood at 0.173 E-score.
Under GGACGGAA stands -0.113 E-score; under AAAACCAA, 0.0758 E-score; under GCATGTAC, 0.163 E-score.
The figure for AAAATTAC is 0.327 E-score.
Under ACACACCC stands -0.0492 E-score; under CTAAGTCA, -0.0334 E-score.
